From PubChem
Compounds with a hit are over-represented: about 4.4% of the library has one in this group of screens.
TRHR enhancer: allosterically enhances the human TRH receptor; 360,000 compounds, 0.66% hits; TRHR cells, fluo-8 calcium fluorescence, EC20 TRH enhancement; enhancement, % at 2 µM; AID 493056; P34981; in the data active = enhancement above about 30%
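Enhancer read-out: after compound pinning and an initial kinetic agonist-mode read, an EC20 of TRH (10 nM final) was injected and fluo-8 calcium signal (Ex 480/Em 530) followed at 1 s/cycle for 100 cycles in TRHR-expressing cells.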
D1 potentiator: potentiators of human D1 dopamine receptor; P21728; HEK293 TREx D1 cells, calcium flux, dopamine EC20 potentiation; potentiation, % at 10 µM; 360,000 compounds, 0.036% hits; in the data active = potentiation above about 30%
D1 ag: activates the human D1 dopamine receptor; HEK293 T-REx D1 cells, calcium flux, agonist mode; activation, % at 2 µM; 360,000 compounds, 1% hits
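Agonism was scored from calcium flux recorded over 180 s (1 read/s) after pintool compound addition, following a 10-cycle baseline. Cells were inducible force-coupled HEK293 TREx D1, plated overnight at 30 C and loaded with no-wash calcium dye.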
TRHR agonist: activates the human TRH receptor; P34981; TRHR cells, calcium flux fluo-8, FDSS agonist mode; activation, % at 2 µM; 360,000 compounds, 0.18% hits
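Steps: seed TRHR cells overnight; add fluo-8 no-wash Ca dye, RT 30 min–1.5 h; record 10 s baseline; pin-transfer compounds; monitor fluorescence 1 cycle/s for the agonist window. Calcium increases flag candidate agonists.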
D1 antag: blocks dopamine activation of the human D1 receptor | P21728 | HEK293 TREx D1 cells, calcium flux, dopamine EC80; active compounds read low | activity change, negative = inhibition, % at 10 µM | 360,000 compounds, 3.2% hits; in the data active = activity change below about -30%
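Tetracycline-induced HEK293 T-REx cells with force-coupled D1 receptor were loaded with a no-wash calcium dye. Compound was added after a 10 s baseline and read kinetically for 180 s; EC80 dopamine was then added and calcium flux followed another 180 s.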
USP1 inh: USP1/UAF1 (human) deubiquitinase inhibition; Potency, µM (highest dose often 57.1 µM), actives largely listed as inhibitors; O94782; recombinant USP1/UAF1, Ub-Rhodamine cleavage fluorescence; 390,000 compounds, 0.23% hits; active = well fitted inhibition curve with a large enough effect; inconclusive = small, poorly fitted or top-dose-only effect; inactive = no such curve, though single readings can be large or run the other way; note: nearly all actives have a fitted effect of over 60% in size
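High-throughput fluorogenic screen: 1nM USP1/UAF1 complex, Ub-Rho substrate 150nM final, 50mM HEPES pH 7.8 with 0.5mM EDTA, 0.1 mg/ml BSA, 1mM TCEP and 0.01% Tween-20.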
Of the large screens only hits and unclear results are named; the others gave an inactive call. Cut-off read from the data, not from the text of the source, unless noted: active = activation above about 30%; inactive = the rest.

CCCc1nn2c(=O)cc(COC(=O)c3cccc(NC(=O)COc4ccccc4C)c3)nc2s1	USP1 inh inconclusive
Clc1ccc2nc(NCc3ccccc3)c3nncn3c2c1	none
CCCn1c(=O)c(F)cn(Cc2ccc(OC)c([N+](=O)[O-])c2)c1=O	none (no result: TRHR enhancer, D1 potentiator, D1 ag, TRHR agonist, D1 antag)
COc1cccc(NS(=O)(=O)c2ccc(Br)s2)c1	D1 antag -35
Cc1c(Cl)cccc1NC(=O)CCCn1nc([N+](=O)[O-])cc1C	none
O=C(CN1CCCCCCC1)N/N=C/c1ccc(F)cc1F	D1 antag -31.6
COc1ccc(C(CNC(=O)COc2ccc(Cl)c(C)c2)N2CCOCC2)cc1 (configuration not stated)	none
COc1cccc(C(=O)c2c(N)c(-c3nc(-c4ccccc4)cs3)c3ccccn23)c1	D1 antag -43
CCNC(=S)N1CCN(c2ccc([N+](=O)[O-])cc2)CC1	none
C=CCc1c(C)nc2c(-c3ccccc3)cnn2c1N1CCOCC1	D1 antag -31.7
O=C(CCNC(=O)c1ccco1)Nc1cccc(Br)c1	D1 antag -30.3
Cc1ccc(S(=O)(=O)NCC2CCC(C(=O)NCCc3ccccc3)CC2)cc1 (configuration not stated)	none
O=C(Nc1ccccc1)NC1CS(=O)(=O)CC1O (configuration not stated)	D1 antag -41
O=C(Cn1cc(S(=O)(=O)c2ccc(F)cc2)c(=O)c2cc3c(cc21)OCO3)Nc1ccccc1	D1 antag -33.9
CCOC(=O)C1C(c2cccc(Cl)c2Cl)NC(=O)NC1(O)C(F)(F)F (configuration not stated)	D1 antag -59
O=C1c2ccccc2C(Nc2ccccc2F)N1c1cccnc1 (configuration not stated)	D1 antag -35 (no result: D1 potentiator)
Cc1ccc(OCCCN2CCOCC2)c([N+](=O)[O-])c1	TRHR enhancer 31
CCCCN(CC)C(=O)Nc1ccc2c(c1)N(C)C(=O)c1ccccc1S2	none
O=C1/C(=C\c2c(NCCOCCO)nc3ccccn3c2=O)SC(=S)N1Cc1ccco1	D1 ag 138, TRHR agonist 33
COCCCNC(=O)c1cc(=O)n(Cc2ccc(Cl)cc2)c2ccccc12	D1 antag -31.1
Cc1nnc(N2CCCC(C(=O)NCCc3ccccc3)C2)c2nn(-c3ccccc3)c(C)c12 (configuration not stated)	none
CCCCCn1c(=N)c(S(=O)(=O)c2ccccc2)cc2c(=O)n3ccccc3nc21	D1 antag -61.6
COc1ccc(-n2cc(C(=O)NCCc3cc(OC)ccc3OC)c3ccccc3c2=O)cc1	none
COc1ccc(NC(=O)C2CCN(Cc3cnn(-c4ccccc4)c3-n3cccc3)CC2)cc1OC	D1 ag 35, D1 antag -34
Cc1cc(C)c2c(=O)cc(C(=O)Nc3c(C)n(C)n(-c4ccccc4)c3=O)oc2c1	none
COc1ccc(N=C2NC(=O)/C(=C/c3ccc(O)c(OC)c3)S2)cc1	none
COC(=O)c1cc(NC(=O)c2oc(=O)c3ccccc3c2-c2ccccc2)cc(C(=O)OC)c1	none
CN1CCCC(CC2c3ccccc3Sc3ccccc32)C1 (configuration not stated)	D1 ag 53.4, D1 antag -40.5
Cc1c(OC(C)C(=O)NC2CC(C)(C)NC(C)(C)C2)ccc2c3c(c(=O)oc12)CCC3 (configuration not stated)	D1 antag -49
CCN1/C(=C/c2ccc3cc(C)cc(C)c3[n+]2CC)Sc2cc(C)ccc21	TRHR enhancer 35
C=Cc1ccc(Cn2c(=O)n(-c3cccc(C)c3)c(=O)c3c2c2cc(C)ccc2n3C)cc1	none
CC(C)Oc1cccc(C2CC(=O)Nc3cc4c(cc32)OCO4)c1 (configuration not stated)	D1 ag 68, D1 antag -32
COc1cc2c(cc1OC)CN(C(=O)CSc1ccc(F)cc1)CC2	D1 antag -87.4
CN1CCN(C(=O)CCN2C(=O)/C(=C\c3ccccc3F)SC2=S)CC1	D1 ag 95.6
Cc1cccc(NC(=O)C2CCN(c3nc4ccccc4[nH]3)CC2)c1C	none
CC(=O)N1CCN(c2ccc(NC(=O)c3ccco3)cc2Cl)CC1	none
